Compound activity (PubChem)
This is a sample that favours compounds with a hit; in the whole collection about 3.1% have one here.
VDR inh: vitamin D3 receptor (human) inhibition; 400,000 compounds, 0.93% hits; Potency, µM, hits mostly inhibitors; P11473; VDR-SRC2-3 peptide fluorescence polarization, 2 h
Target sequence (P11473 whole entry, looked up): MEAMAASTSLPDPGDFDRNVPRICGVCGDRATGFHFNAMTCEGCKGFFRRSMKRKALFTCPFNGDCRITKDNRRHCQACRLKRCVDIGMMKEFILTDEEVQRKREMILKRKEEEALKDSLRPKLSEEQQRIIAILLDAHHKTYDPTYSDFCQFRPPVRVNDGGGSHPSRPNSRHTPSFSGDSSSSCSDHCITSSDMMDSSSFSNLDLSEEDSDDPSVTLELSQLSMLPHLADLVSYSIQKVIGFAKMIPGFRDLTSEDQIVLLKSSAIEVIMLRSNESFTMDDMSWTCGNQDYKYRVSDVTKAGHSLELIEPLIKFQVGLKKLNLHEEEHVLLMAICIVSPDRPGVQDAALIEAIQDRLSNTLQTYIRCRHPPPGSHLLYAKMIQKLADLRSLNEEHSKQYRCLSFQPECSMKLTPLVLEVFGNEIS
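Reagent solutions, kept cold and dark, are dispensed first; compounds are then pinned in at 23 nl, plates briefly spun, and incubated 2 h at ambient temperature. Inhibition of VDR–SRC2-3 peptide binding is read by fluorescence polarization.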
PLK1 PBD inh: blocks phosphopeptide binding to human PLK1 polo-box domain; P53350; AID 720504; Potency, µM, most hits filed as inhibitors; 360,000 compounds, 2.8% hits; Plk1 PBD binding of FITC phosphopeptide, fluorescence polarization; note: series mostly up to about 57 µM; nearly all actives have a fitted effect of over 65% in size
Tb PFK inh: T. brucei PFK enzyme inhibition | O15648 | T. brucei PFK, ADP-Glo luminescence | Potency, µM (doses to about 57.5 µM), most hits filed as inhibitors | 330,000 compounds, 0.17% hits | AID 485367; note: nearly all actives have a fitted effect of over 60% in size
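ADP-Glo luminescence quantified ADP after 45 min at room temperature, with 1.25 nM T. brucei PFK, 0.1 mM ATP and 0.5 mM fructose-6-phosphate in pH 8.0 TEA buffer. qHTS titrations up to 57 µM; curves classified by quality.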
TDP1 inh: blocks human tyrosyl-DNA phosphodiesterase 1. Q9NUW8. recombinant TDP1, AlphaScreen DNA substrate cleavage. Potency, µM (top dose mostly 130 µM), hits mostly inhibitors. 350,000 compounds, 0.28% hits; note: nearly all actives have a fitted effect of over 40% in size
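Here, a 5' biotin and 3' phosphotyrosine-FITC DNA oligonucleotide reports Tdp1 activity: intact substrate bridges AlphaScreen beads, while cleavage leaves a 3' phosphate and drops signal. All incubations at room temperature.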
Pin1 inhibitor: human Pin1 inhibition; Q13526; Pin1 FP peptide displacement, HiFluor488, 10 min; Potency, µM (top dose mostly 115 µM), most hits filed as inhibitors; 390,000 compounds, 0.009% hits; active = well fitted inhibition curve with a large enough effect in the polarisation, with a control signal flat, not every such curve was filed as active; inconclusive = small, poorly fitted or top-dose-only effect, or effect the other way, or a change in a side signal; inactive = no such curve, though single readings can be large or run the other way; the % refers to the polarisation
ASM inhibitor: blocks human secretory acid sphingomyelinase; P17405; placental ASM, HMU-PC fluorogenic substrate, 60 min; Potency, µM (highest dose often 57.5 µM), actives largely listed as inhibitors; 340,000 compounds, 0.006% hits
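Fluorogenic HMU-PC substrate (9 uM final) is turned over by placental ASM in 60 min at 37 C after a 10 min compound preincubation. Reaction ended by alkaline stop (pH 10), with fluorescence read at 386/447 nm.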
A number is an active result; [ ] = dose if it differs, or a comment. Unless noted, calls come from the whole dose curve; as a rule, active = well fitted curve in the direction sought with a large enough effect; inconclusive = small, poorly fitted or top-dose-only effect, or another doubt; inactive = no such curve, though single readings can be large; an effect the other way counts as inactive or inconclusive.

Screening COc1ccc2c(c1OC)C(=O)OC2c1ccc(O)cc1 (stereo not drawn) returned VDR inh inactive, TDP1 inh inactive and Pin1 inhibitor inconclusive.
Screening COc1cc(OC)cc(C(=O)NCc2ccc3c(c2)OCO3)c1 returned VDR inh inactive, PLK1 PBD inh inactive, Tb PFK inh inactive, Pin1 inhibitor inactive and ASM inhibitor inactive.
For CCOC(=O)c1sc2ccccc2c1S(=O)(=O)N1CCN(c2cccc(C)c2)C(C)C1 (stereo not drawn) the results were VDR inh inactive, TDP1 inh inactive and Pin1 inhibitor inactive.
Nc1cn(C2OC(CO)C(O)C2O)c(=O)[nH]c1=O (stereo not drawn) was read as VDR inh inactive, PLK1 PBD inh inactive, Tb PFK inh inactive, TDP1 inh 56µM, Pin1 inhibitor inactive and ASM inhibitor inactive.
For Cc1ccc(C(=O)Nc2c3c(nn2C(C)(C)C)CS(=O)(=O)C3)cc1[N+](=O)[O-] the results were VDR inh inactive, PLK1 PBD inh inactive, Tb PFK inh inactive, TDP1 inh inactive, Pin1 inhibitor inactive and ASM inhibitor inactive.
For O=C(Nc1ccccc1Cl)c1c(F)c(F)c(F)c(F)c1F the results were VDR inh inactive, PLK1 PBD inh inactive, Pin1 inhibitor inactive and ASM inhibitor inactive.
`COc1cc(=O)[nH]c(SCC(=O)Nc2nc3c(s2)CCCC3)n1` gave VDR inh inconclusive, PLK1 PBD inh 12µM, Tb PFK inh inactive, TDP1 inh inactive, Pin1 inhibitor inactive and ASM inhibitor inactive.
O=C1CC(c2ccccc2)CC2=C1C1(CCCCC1)N=C(Nc1nc3ccccc3o1)N2 (stereo not drawn) was read as TDP1 inh inactive and Pin1 inhibitor inactive.
For COc1ccc(CC(=O)NCC2CCCN(Cc3cccc(C(F)(F)F)c3)C2)cc1 (stereo not drawn) the results were VDR inh inconclusive, PLK1 PBD inh 26.7µM, Tb PFK inh inactive, Pin1 inhibitor inactive and ASM inhibitor inactive.
For CSCC[C@H](NC(=O)[C@H](CCC(N)=O)NC(=O)[C@H](CCCCN)NC(=O)[C@H](CCCNC(=N)N)NC(=O)[C@H](Cc1ccc(O)cc1)NC(=O)[C@H](CCCNC(=N)N)NC(=O)[C@H](CO)NC(=O)[C@H](Cc1ccc(O)cc1)NC(=O)[C@H](CO)NC(=O)[C@H](CC(=O)O)NC(=O)[C@@H](NC(=O)[C@@H](N)Cc1ccccc1)[C@@H](C)O)C(=O)N[C@@H](C)C(=O)N[C@H](C(=O)N[C@@H](CCCCN)C(=O)N[C@@H](CCCCN)C(=O)N[C@@H](Cc1ccc(O)cc1)C(=O)N[C@@H](CC(C)C)C(=O)N[C@@H](C)C(=O)N[C@@H](C)C(=O)N[C@H](C(=O)N[C@@H](CC(C)C)C(=O)NCC(=O)N[C@@H](CCCCN)C(=O)N[C@@H](CCCNC(=N)N)C(=O)N[C@@H](Cc1ccc(O)cc1)C(=O)N[C@@H](CCCCN)C(=O)N[C@@H](CCC(N)=O)C(=O)N[C@@H](CCCNC(=N)N)C(=O)N[C@H](C(=O)N[C@@H](CCCCN)C(=O)N[C@@H](CC(N)=O)C(=O)N[C@@H](CCCCN)C(N)=O)C(C)C)C(C)C)C(C)C the results were VDR inh inactive and TDP1 inh inactive.
For Nc1nnc(SCC(=O)N2CCc3ccccc32)n1-c1ccccc1 the results were VDR inh inactive, PLK1 PBD inh inactive, Tb PFK inh inactive, TDP1 inh inactive, Pin1 inhibitor inactive and ASM inhibitor inactive.
`CCOC(=O)c1cc2c(=O)n3ccccc3nc2n(CCCOC)c1=NC(=O)c1cc2ccccc2o1` gave VDR inh inactive, TDP1 inh inactive and Pin1 inhibitor inactive.
Cc1cccc(NC(=O)C2C(c3ccccc3)C2(Cl)Cl)c1 (stereo not drawn) was read as VDR inh inactive, PLK1 PBD inh inactive, Tb PFK inh inactive, TDP1 inh inactive, Pin1 inhibitor inactive and ASM inhibitor inactive.
For COc1ccc(-c2c3c([nH]c(=S)c2C#N)CCC3)cc1 the results were VDR inh inconclusive, PLK1 PBD inh 7.52µM, Tb PFK inh inconclusive, TDP1 inh inactive, Pin1 inhibitor inconclusive and ASM inhibitor inactive.
`O=C(Nc1ccccc1)Nc1nccs1` gave VDR inh inactive, PLK1 PBD inh inactive, Tb PFK inh inactive, TDP1 inh inactive, Pin1 inhibitor inactive and ASM inhibitor inactive.
For Cc1c(N/C(=N/S(=O)(=O)c2cc([N+](=O)[O-])ccc2Cl)c2ccccc2)c(=O)n(-c2ccccc2)n1C the results were VDR inh inactive, PLK1 PBD inh inactive, Tb PFK inh inactive, TDP1 inh inactive, Pin1 inhibitor inactive and ASM inhibitor inactive.
For CCC1Oc2ccc(C)cc2N(CC(=O)N2CCN(c3ccccc3OC)CC2)C1=O (stereo not drawn) the results were VDR inh inactive, TDP1 inh inactive and Pin1 inhibitor inactive.
For O=C(NCSc1ccccc1)c1ccccc1 the results were VDR inh inactive, PLK1 PBD inh 23.8µM, Tb PFK inh inactive, TDP1 inh inactive, Pin1 inhibitor inactive and ASM inhibitor inactive.
`COc1cc(NC(=S)Nc2cccnc2)cc(OC)c1` gave VDR inh inactive, PLK1 PBD inh 24µM, Tb PFK inh inactive, TDP1 inh inactive, Pin1 inhibitor inactive and ASM inhibitor inactive.
